In PubChem BioAssay AID1159580 (chemical genetic matrix, 2015):
Where “and” joins values, the source holds several entries; their conditions need not be identical. Equal values may be shown once. The whole screen tested about 5,500 compounds, of which about 2,000 (36%) were called active. Inconclusive results (about 18%) are left out. Cut-off read from the data, not from the text of the source: active = normalized growth mostly below about 0.91 (no sharp cut-off); inconclusive = no clear call, values can overlap the other calls; inactive = mostly above about 0.92. Some of the results follow.

Experiment: chemical genetic growth profiling, strain panel (AID 1159580);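 note: tested at 20 µM; growth read once vehicle control cultures reached saturation at 30 °C; 1 = growth at the plate median or of vehicle wells; lower values mean less growth of the strain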
Details: growth OD

Measured: normalized growth

O=C1N=C(O)CN1/N=C\c1ccc(-c2ccc([N+](=O)[O-])cc2)o1
inactive: S. cerevisiae deletion strains, locus YJR075W, strain HOC1, stronger effect = lower value 1.03 and 0.99 | S. cerevisiae deletion strains, locus YKL009W, strain mrt4, stronger effect = lower value 1.04 | S. cerevisiae deletion strains, locus YKL068W, stronger effect = lower value 1.03 | S. cerevisiae deletion strains, locus YKL085W, strain MDH1 (second series), stronger effect = lower value 1.02 | S. cerevisiae deletion strains, locus YKL085W, strain MDH1, stronger effect = lower value 1.02 | S. cerevisiae deletion strains, locus YKL160W, strain elf1, stronger effect = lower value 0.994 | S. cerevisiae deletion strains, locus YKL190W, strain CNB1, stronger effect = lower value 1.02 | S. cerevisiae deletion strains, locus YKR001C, strain vps1, stronger effect = lower value 1.03 | S. cerevisiae deletion strains, locus YKR026C, strain gcn3, stronger effect = lower value 0.99 | S. cerevisiae deletion strains, locus YKR091W, strain srl3, stronger effect = lower value 0.98 | S. cerevisiae deletion strains, locus YLL001W, strain dnm1, stronger effect = lower value 1 | S. cerevisiae deletion strains, locus YLL026W, stronger effect = lower value 0.997 | S. cerevisiae deletion strains, locus YLL041C, strain sdh2, stronger effect = lower value 0.97 | S. cerevisiae deletion strains, locus YLR027C, strain aat2, stronger effect = lower value 0.988 | S. cerevisiae deletion strains, locus YLR039C, strain RIC1, stronger effect = lower value 1.05 | S. cerevisiae deletion strains, locus YLR058C, strain SHM2, stronger effect = lower value 1.02 | S. cerevisiae deletion strains, locus YLR102C, strain apc9, stronger effect = lower value 1.03 | S. cerevisiae deletion strains, locus YLR113W, strain HOG1, stronger effect = lower value 1.02 | S. cerevisiae deletion strains, locus YLR221C, strain rsa3, stronger effect = lower value 0.994 | S. cerevisiae deletion strains, locus YLR258W, strain gsy2, stronger effect = lower value 0.994 | S. cerevisiae deletion strains, locus YLR262C, strain YPT6 (second series), stronger effect = lower value 0.933 | S. cerevisiae deletion strains, locus YLR262C, strain YPT6, stronger effect = lower value 1.05 | S. cerevisiae deletion strains, locus YLR268W, strain sec22, stronger effect = lower value 1.01 | S. cerevisiae deletion strains, locus YLR320W, strain mms22, stronger effect = lower value 0.966 | S. cerevisiae deletion strains, locus YLR330W, strain CHS5, stronger effect = lower value 1.02 | S. cerevisiae deletion strains, locus YLR342W, strain FKS1 (second series), stronger effect = lower value 1 | S. cerevisiae deletion strains, locus YLR342W, strain FKS1, stronger effect = lower value 0.986 | S. cerevisiae deletion strains, locus YLR357W, strain rsc2, stronger effect = lower value 0.931 | S. cerevisiae deletion strains, locus YLR370C, strain arc18, stronger effect = lower value 0.985 | S. cerevisiae deletion strains, locus YLR371W, strain rom2, stronger effect = lower value 1.02 | S. cerevisiae deletion strains, locus YLR384C, strain iki3, stronger effect = lower value 0.974 | S. cerevisiae deletion strains, locus YLR418C, strain cdc73, stronger effect = lower value 1.02 | S. cerevisiae deletion strains, locus YML016C, strain PPZ1, stronger effect = lower value 1.02 | S. cerevisiae deletion strains, locus YML032C, strain rad52, stronger effect = lower value 1.03 | S. cerevisiae deletion strains, locus YML120C, strain ndi1, stronger effect = lower value 0.988 | S. cerevisiae deletion strains, locus YML124C, strain tub3, stronger effect = lower value 1.03 | S. cerevisiae deletion strains, locus YMR058W, strain fet3, stronger effect = lower value 0.972 | S. cerevisiae deletion strains, locus YMR078C, strain ctf18, stronger effect = lower value 1.04 | S. cerevisiae deletion strains, locus YMR125W, strain sto1, stronger effect = lower value 0.974 | S. cerevisiae deletion strains, locus YMR129W, stronger effect = lower value 0.98 | S. cerevisiae deletion strains, locus YMR205C, strain PFK2, stronger effect = lower value 0.996 | S. cerevisiae deletion strains, locus YMR223W, strain ubp8, stronger effect = lower value 1.02 | S. cerevisiae deletion strains, locus YMR231W, strain pep5, stronger effect = lower value 0.993 | S. cerevisiae deletion strains, locus YMR263W, strain SAP30, stronger effect = lower value 1.02 and 0.999 | S. cerevisiae deletion strains, locus YMR307W, strain GAS1, stronger effect = lower value 1.05 | S. cerevisiae deletion strains, locus YNL067W, strain RPL9B, stronger effect = lower value 1.02 | S. cerevisiae deletion strains, locus YNL071W, strain lat1, stronger effect = lower value 0.978 | S. cerevisiae deletion strains, locus YNL128W, strain TEP1, stronger effect = lower value 1.04 and 1.01 | S. cerevisiae deletion strains, locus YNL153C, strain GIM3, stronger effect = lower value 1.01 and 1.03 | S. cerevisiae deletion strains, locus YNL175C, strain NOP13, stronger effect = lower value 1.01 | S. cerevisiae deletion strains, locus YNL183C, strain NPR1, stronger effect = lower value 0.96 | S. cerevisiae deletion strains, locus YNL197C, strain WHI3, stronger effect = lower value 1.03 | S. cerevisiae deletion strains, locus YNL209W, strain ssb2, stronger effect = lower value 0.979 | S. cerevisiae deletion strains, locus YNL224C, strain SQS1, stronger effect = lower value 0.998 | S. cerevisiae deletion strains, locus YNL233W, strain BNI4, stronger effect = lower value 1.01 | S. cerevisiae deletion strains, locus YNL248C, strain rpa49, stronger effect = lower value 0.974 | S. cerevisiae deletion strains, locus YNL250W, strain rad50, stronger effect = lower value 1.06 | S. cerevisiae deletion strains, locus YNL271C, strain bni1, stronger effect = lower value 1.02 | S. cerevisiae deletion strains, locus YNL298W, strain CLA4, stronger effect = lower value 1.05 | S. cerevisiae deletion strains, locus YNL307C, strain MCK1, stronger effect = lower value 1.02 | S. cerevisiae deletion strains, locus YNL322C, strain KRE1 (second series), stronger effect = lower value 0.976 | S. cerevisiae deletion strains, locus YNL322C, strain KRE1, stronger effect = lower value 1.03 and 0.967 | S. cerevisiae deletion strains, locus YNR049C, strain mso1, stronger effect = lower value 0.988 | S. cerevisiae deletion strains, locus YNR052C, strain pop2, stronger effect = lower value 1.03 | S. cerevisiae deletion strains, locus YOL006C, strain TOP1, stronger effect = lower value 1.02 | S. cerevisiae deletion strains, locus YOL012C, strain htz1 0.991 | S. cerevisiae deletion strains, locus YOL147C, strain pex11, stronger effect = lower value 1.03 | S. cerevisiae deletion strains, locus YOR001W, strain rrp6, stronger effect = lower value 1.02 | S. cerevisiae deletion strains, locus YOR061W, strain CKA2, stronger effect = lower value 1.02 | S. cerevisiae deletion strains, locus YOR069W, strain VPS5, stronger effect = lower value 1.01 | S. cerevisiae deletion strains, locus YOR070C, strain gyp1, stronger effect = lower value 0.996 | S. cerevisiae deletion strains, locus YOR080W, strain dia2, stronger effect = lower value 0.989 | S. cerevisiae deletion strains, locus YOR083W, strain WHI5 (second series), stronger effect = lower value 1.03 | S. cerevisiae deletion strains, locus YOR083W, strain WHI5, stronger effect = lower value 0.977 | S. cerevisiae deletion strains, locus YOR106W, strain vam3, stronger effect = lower value 0.972 | S. cerevisiae deletion strains, locus YOR136W, strain idh2, stronger effect = lower value 1.03 | S. cerevisiae deletion strains, locus YOR144C, strain elg1, stronger effect = lower value 1.03 | S. cerevisiae deletion strains, locus YOR184W, strain ser1, stronger effect = lower value 1.04 | S. cerevisiae deletion strains, locus YOR231W, strain MKK1, stronger effect = lower value 1.03 | S. cerevisiae deletion strains, locus YOR265W, strain rbl2, stronger effect = lower value 0.986 | S. cerevisiae deletion strains, locus YOR270C, strain vph1, stronger effect = lower value 0.911 | S. cerevisiae deletion strains, locus YOR290C, strain snf2, stronger effect = lower value 0.961 | S. cerevisiae deletion strains, locus YOR316C, strain cot1, stronger effect = lower value 1.02 | S. cerevisiae deletion strains, locus YPL051W, strain arl3, stronger effect = lower value 0.999 | S. cerevisiae deletion strains, locus YPL055C, strain LGE1, stronger effect = lower value 1.02 | S. cerevisiae deletion strains, locus YPL078C, strain atp4, stronger effect = lower value 0.973 | S. cerevisiae deletion strains, locus YPL106C, strain sse1, stronger effect = lower value 0.981 | S. cerevisiae deletion strains, locus YPL240C, strain hsp82, stronger effect = lower value 0.993 | S. cerevisiae deletion strains, locus YPL241C, strain CIN2, stronger effect = lower value 1.02 and 1 | S. cerevisiae deletion strains, locus YPL256C, strain CLN2, stronger effect = lower value 1 | S. cerevisiae deletion strains, locus YPR119W, strain clb2, stronger effect = lower value 1.02 | S. cerevisiae deletion strains, locus YPR141C, strain kar3, stronger effect = lower value 1.04 | S. cerevisiae deletion strains, locus YPR163C, strain tif3, stronger effect = lower value 1.03 | S. cerevisiae deletion strains, locus YPR167C, strain met16, stronger effect = lower value 1.04 | S. cerevisiae deletion strains, strain wtn01, stronger effect = lower value 1.03 | S. cerevisiae strains, strain wild type, stronger effect = lower value 1.02
